Holding throughout (assay): NCI-60 one-dose screen, 48 h (100 = growth as untreated, 0 = no growth, -100 = all killed)
Holding throughout (conditions): 10 µM unless noted

The subject of assay [1] is SR leukemia.
Assay [2] relates to OVCAR-8 ovarian.
The test system of assay [3] is OVCAR-5 ovarian.
Assay [4] concerns OVCAR-4 ovarian.
Assay [5] concerns SK-OV-3 ovarian.
The test system of assay [6] is IGROV1 ovarian.
Assay [7] relates to OVCAR-3 ovarian.
Assay [8] relates to HS 578T breast.
Assay [9] deals with NCI/ADR-RES ovarian.
Assay [10] deals with T-47D breast.
Assay [11] deals with BT-549 breast.
The subject of assay [12] is MDA-MB-435 melanoma.
Assay [13] deals with SW-620 colon.
For assay [14], the system named is MCF7 breast.
For assay [15], the system named is HCT-116 colon.
Assay [16] deals with HCC-2998 colon.
Assay [17] concerns KM12 colon.

The panel holds about 83,000 compounds, 20% with a hit somewhere; the sample as a whole holds those more often.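 Each cell line was grown in a 96-well plate and treated with one concentration of compound for 48 hours. Values below 10 were considered active.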 Unmarked numbers belong to inactive results. Calls of active or inactive are those of the source.

Regarding `O=c1c2cc(F)ccc2sc2c(NCCCNCCO)nc3ccc(F)cc3c12`, the growth is -25.8% (active) in [1]; 58.5% in [2]; 73.7% in [3]; 41.5% in [4]; 80.4% in assay [5]; 43.6% in assay [6]. The growth in assay [7] was 30.4%; in assay [8], 61%; in [9] it was 66.5%; in assay [10], 70.2%; in [11], 83.9%; in assay [12], -28.4% (active). For the same compound, the growth in assay [13] was -39.7% (active); in assay [14], 47.9%; in assay [15] it was -72.8% (active); in [16], 1.69% (active); in assay [17] it was 24.9%.

For the compound `NCCNc1nc2ccccc2c2c(=O)c3cccc(F)c3sc12`, the growth in assay [1] was 12.3%; in assay [2], 46.5%; in assay [3] it was 81.8%; in assay [4], 48.3%; in [5], 78.8%; in assay [6], 48%. Besides, the growth is 53.1% in [7]; 67.6% in assay [8]; 53.9% in assay [9]; 70.7% in assay [10]; 98.5% in assay [11]; 58.5% in assay [12]. The growth was 17.7% in assay [13]; 45.1% in [14]; 15.1% in assay [15]; 15.5% in [16]; 34.3% in [17].

`Cc1cc(C)c(-c2c(N)cc(Br)cc2Br)c(N)c1`: the growth was 24.9% in [1]; 83.8% in [2]; 84.9% in [3]; 74.3% in [4]; 31.7% in [5]; 63.9% in assay [6]. The growth is 65% in [7]; 66.4% in [8]; 54.5% in assay [9]; 54.6% in assay [10]; 69.6% in [11]; -25.8% (active) in assay [12]. Moreover, the growth in [13] is 48.5%; in assay [14] it was 21.4%; in assay [15] it was 23.5%; in [16], 75.1%; in assay [17], 40.5%.

Take `N#Cc1cccc(NC(=O)c2cc(-c3ccc(F)cc3F)ccc2O)c1`: the growth in assay [1] was 12.8%; in assay [2], 16.8%; in assay [3], 36.8%; in assay [4], 22.1%; in assay [5] it was 6.59% (active); in [6], 29%. In addition, the growth is 1.29% (active) in assay [7]; 16% in assay [8]; 4.93% (active) in [9]; 16.1% in assay [10]; 5.92% (active) in [11]; 8.27% (active) in assay [12]. Also, the growth in assay [13] is 18.8%; in assay [14], 3.66% (active); in assay [15] it was 7.36% (active); in assay [16], 26.5%; in assay [17] it was 7.89% (active).

Take `C/C=C(\C)C(=O)N[C@H]1[C@@H](OC(C)=O)C[C@]2(C)C3CC[C@@]4(C)C(CC[C@@H]4C(C)N(C)C)C3CCC2[C@H]1O` (some centres undefined): the growth in assay [1] was 51%; in assay [2], 78.6%; in assay [3], 96.7%; in [4], 15.3%; in assay [5], 93.6%; in assay [6] it was 66.4%. For the same compound, the growth in [7] was 74.9%; in assay [8], 88.6%; in [9], 67.9%; in assay [10], 60.6%; in [11], 63.4%; in assay [12], 1.82% (active). Moreover, the growth in assay [13] is 63.9%; in assay [14], 61.9%; in assay [15], 30.7%; in [16], 69.2%; in [17], 45.6%.

For the compound `Cc1ccc(-c2cnc3sc(C(=O)NCCc4ccccc4)c(C)n23)cc1`, the growth is 110% in assay [1]; 96.9% in assay [2]; 98.5% in assay [3]; 67% in assay [4]; 84.6% in assay [5]; 80.5% in assay [6]. Further, the growth in assay [7] was 79.4%; in [8] it was 86.4%; in [9], 104%; in [10] it was 70%; in assay [11], 79.5%; in assay [13], 91.9%. The growth is 83.2% in assay [14], 95.6% in assay [15], 96.9% in assay [16] and 96% in assay [17].

Regarding `CC(C)C(=O)Nc1ccc(-c2nc(-c3cccc(OCCN4CCOCC4)c3)c(-c3ccnc(Br)c3)[nH]2)cc1`, the growth in assay [1] is -3.9% (active); in [2], 51.8%; in assay [3] it was 75.2%; in [4], 60%; in [5] it was 73.6%; in assay [6] it was 68.7%. Besides, the growth in assay [7] was 63.3%; in [8] it was -26% (active); in [9] it was 91.7%; in assay [10], 39%; in [11], 56.4%; in [13] it was 50.4%. Besides, the growth is 15.9% in [14], 44.5% in [15], 66.2% in assay [16] and 33.7% in [17].

As to `c1ccc2c(c1)Nc1ccncc1S2`, the growth in assay [1] was 200%; in [2], 101%; in assay [3], 89.5%; in assay [4] it was 93.1%; in assay [5], 112%; in assay [6], 99.4%. The growth is 119% in assay [7]; 102% in [8]; 107% in assay [9]; 95.3% in [10]; 75% in assay [11]; 121% in assay [12]. For the same compound, the growth in assay [13] was 92.5%; in assay [14], 100%; in assay [15], 82%; in [17] it was 103%.

Regarding `CCOC(=O)Nc1ccc(-c2nc(-c3cccc(OC)c3)c(-c3ccnc(Br)c3)[nH]2)cc1`, the growth was 9.48% (active) in assay [1]; 29.4% in assay [2]; 66.9% in assay [3]; 33.6% in assay [4]; 67.3% in assay [5]; 45.2% in assay [6]. Moreover, the growth in [7] is 33.3%; in assay [8], -5.11% (active); in [9], 27.6%; in assay [10], 13%; in [11] it was 56.1%; in [13], 46.9%. The growth is 17.3% in assay [14], 25.4% in [15], 40.9% in assay [16] and 24.7% in assay [17].

The values above are taken from PubChem BioAssay (NCI).
